Drawing on PubChem BioAssay (Tox21), this text covers Potency and max response for 18 compounds.

Where “and” joins values, the source holds several entries; their conditions need not be identical. Equal values may be shown once. Results filed as inconclusive are left out. Where a structure was tested more than once in an assay, its records may differ in their call. Calls of active or inactive are those of the source. Calls come from the whole dose curve; as a rule, active = well fitted curve in the direction sought with a large enough effect in the repeat runs; inconclusive = weak or mixed curves; inactive = no such curve, though single readings can be large; an effect the other way counts as inactive or inconclusive.

Assay [1] is described as follows: qHTS RealTime-Glo MT Cell Viability Assay in HepG2 cells - 40 hour (AID 1224870). Note: nearly all actives have a fitted effect of over 50% in size. Note: potency is the fitted concentration of half-maximal effect. Put shortly: (§1)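 HepG2 cells mixed with RealTime-Glo MT reagents (NanoLuc plus cell-permeant prosubstrate) were seeded at 600 cells/well, incubated 5 h at 37 C/5% CO2, then pinned with compounds in DMSO; nonlytic luminescence tracked viability during 40 h treatment.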
A short description of assay [2]: A CellTox Green Cytotoxicity Assay to monitor cytotoxicity in HEK293 cells - 40 hour (AID 1224871). Note: nearly all actives have a fitted effect of over 45% in size. Note: potency is the fitted concentration of half-maximal effect. Put shortly:
(§2)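 Homogeneous no-lysis format: HEK293 cell suspension mixed with CellTox Green reagent, seeded, incubated 5 h at 37 C/5% CO2, then dosed by pintool with compound in DMSO.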

A short description of assay [3]: qHTS RealTime-Glo MT Cell Viability Assay in HEK293 cells - 16 hour (AID 1224872). Note: nearly all actives have a fitted effect of over 50% in size. Note: potency is the fitted concentration of half-maximal effect. Put shortly: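 Nonlytic real-time viability readout: viable cells convert prosubstrate to NanoLuc substrate, giving luminescence proportional to live cell number. HEK293, 600 cells/well, compound added after 5 h, continuous culture at 37 C.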
Assay [4] is described as follows: qHTS RealTime-Glo MT Cell Viability Assay in HepG2 cells - 8 hour (AID 1224873). Note: nearly all actives have a fitted effect of over 55% in size. Note: potency is the fitted concentration of half-maximal effect. Put shortly: as §1
The nature of assay [5]: qHTS RealTime-Glo MT Cell Viability Assay in HEK293 cells - 40 hour (AID 1224874). Note: nearly all actives have a fitted effect of over 50% in size. Note: potency is the fitted concentration of half-maximal effect. As to conditions: RealTime-Glo luminescence; max response: stronger effect = lower value. Put shortly: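 Measured as luminescence from the same continuously cultured HEK293 wells at successive time points (0, 8, 16, 24, 32, 40 h) after compound addition. Reagent present from seeding; dosing at 5 h; incubation 37 C.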

A short description of assay [6]: A CellTox Green Cytotoxicity Assay to monitor cytotoxicity in HEK293 cells - 24 hour (AID 1224875). Note: series mostly up to about 77 µM; nearly all actives have a fitted effect of over 45% in size. The procedure, abridged:
as §2

Assay [7] can be described thus: A CellTox Green Cytotoxicity Assay to monitor cytotoxicity in HepG2 cells - 16 hour (AID 1224876). Note: nearly all actives have a fitted effect of over 45% in size. Note: potency is the fitted concentration of half-maximal effect. The procedure, abridged:
(§3)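 Fluorescent DNA-binding dye, 600 HepG2 cells/well, 5 h preincubation then compound in DMSO; same plates read at 0–40 h, 37 C.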

A short description of assay [8]: qHTS RealTime-Glo MT Cell Viability Assay in HepG2 cells - 32 hour (AID 1224877). Note: nearly all actives have a fitted effect of over 55% in size. Note: potency is the fitted concentration of half-maximal effect. Put shortly: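 Luminescence read-out: viable HepG2 cells reduce a prosubstrate to a NanoLuc substrate, giving a signal proportional to live cell number. Reads taken at 0, 8, 16, 24, 32 and 40 h of compound exposure at 37 C.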
A short description of assay [9]: A CellTox Green Cytotoxicity Assay to monitor cytotoxicity in HepG2 cells - 24 hour (AID 1224878). Note: nearly all actives have a fitted effect of over 45% in size. Note: potency is the fitted concentration of half-maximal effect. Put shortly:
as §3

Assay [10] in a line: A CellTox Green Cytotoxicity Assay to monitor cytotoxicity in HepG2 cells - 40 hour (AID 1224879). Note: nearly all actives have a fitted effect of over 40% in size. Note: potency is the fitted concentration of half-maximal effect. The procedure, abridged:
as §3
% is set by controls: 0 for no effect and ±100 for the full control effect.

In the case of `Nc1cc(-c2ccncc2)c[nH]c1=O`, the Potency entry in assay [1], in assay [2], in assay [3], in [4], in assay [6] and in assay [7] was “inactive” each time. Further, the Potency entry in assay [8] and in [9] was “inactive” throughout. In addition, the max response in assay [5] was -8.6% (inactive) and 7.61% (inactive).

Regarding `O=S(=O)(Oc1ccc(Cl)cc1Cl)c1ccccc1`, the Potency result in assay [1], in assay [2], in [3], in [4], in assay [6] and in assay [7] was “inactive” in each case. The Potency result in [8] and in assay [9] was “inactive” in each case. Also, the Potency in assay [5] was 14 µM (active). Besides, the max response in assay [5] is -21.1% (inactive).

For the compound `CC1(C)CC(N=C=O)CC(C)(CN=C=O)C1` (centres undefined), the Potency result in assay [1], in assay [2], in [3], in assay [4], in assay [6] and in assay [7] was “inactive” in each case. The Potency result in [8], in assay [9] and in [10] was “inactive” each time. Also, the max response in [5] was 8.76% (inactive) and 2.25% (inactive).

In the case of `CC1(C)O[C@@H]2C[C@H]3[C@@H]4C[C@H](F)C5=CC(=O)CC[C@]5(C)[C@H]4[C@@H](O)C[C@]3(C)[C@]2(C(=O)CO)O1`, the Potency result in [1], in assay [2], in [3], in assay [4], in assay [6] and in [8] was “inactive” in each case. Besides, the max response in assay [5] is -22.4% (inactive) and 2.26% (inactive). The Potency in assay [7] is 49 µM (active) and inactive; in assay [9], 49 µM (active) and inactive; in assay [10], 43.6 µM (active) and inactive.

`c1ccc2[nH]cnc2c1`: the Potency result in [1], in [2], in assay [3], in [4], in assay [6] and in [7] was “inactive” in each case. For the same compound, the Potency entry in assay [8], in assay [9] and in [10] was “inactive” each time. Moreover, in [5], the max response is -5.47% (inactive) and 1.04% (inactive).

On to `CCCCCCCCCCC=CC1CC(=O)OC1=O` (centres undefined), for which the Potency entry in assay [1], in assay [2], in assay [3], in assay [4], in assay [6] and in [7] was “inactive” in each case. Also, the Potency result in assay [8], in assay [9] and in assay [10] was “inactive” in each case. In [5], the max response is 0.806% (inactive) and -0.583% (inactive).

Regarding `CC(C)(CO)COC(=O)C(C)(C)CO`, the Potency result in assay [1], in [2], in [3], in [4], in assay [6] and in assay [7] was “inactive” in each case. The Potency result in [8] and in assay [9] was “inactive” throughout. Further, the max response in assay [5] was 0.943% (inactive) and 3.19% (inactive).

Take `CC1CC(OC(=O)c2ccccc2O)CC(C)(C)C1` (centres undefined): the Potency result in assay [1], in [3], in [4], in [6], in assay [7] and in assay [8] was “inactive” in each case. The Potency result in assay [9] and in assay [10] was “inactive” in each case. The Potency in assay [2] is 48.5 µM (active) and inactive. The max response in assay [5] is -10.4% (inactive) and -7.39% (inactive) and -13.1% (inactive).

For `CS(=O)(=O)Nc1ccc([N+](=O)[O-])cc1Oc1ccccc1`, the Potency result in assay [1], in [2], in [3], in assay [4], in assay [6] and in assay [7] was “inactive” throughout. Besides, the Potency result in [8] and in assay [9] was “inactive” throughout. In addition, the max response in assay [5] is -6.51% (inactive) and 1.07% (inactive).

For the compound `C=C(C)C(=O)OCCCCCCCCCCCC`, the Potency result in assay [1], in [2], in [3], in [4], in assay [6] and in assay [7] was “inactive” each time. The Potency entry in assay [8], in [9] and in assay [10] was “inactive” in each case. For the same compound, in [5], the max response is 0.0102% (inactive) and 4.38% (inactive).

Turning to `C[C@@H](O)[C@H]1C(=O)N2C(C(=O)O)=C(S[C@@H]3CN[C@H](C(=O)N(C)C)C3)[C@H](C)[C@H]12`, the Potency entry in [1], in [2], in assay [3], in assay [4], in assay [6] and in assay [7] was “inactive” in each case. In addition, the Potency result in assay [8] and in assay [9] was “inactive” each time. The max response in [5] was 2.43% (inactive) and 4.85% (inactive).

Take `NS(=O)(=O)c1cc2c(cc1Cl)NC=NS2(=O)=O`: the Potency result in assay [1], in [2], in assay [3], in [4], in assay [6] and in assay [7] was “inactive” throughout. The Potency result in assay [8] and in assay [9] was “inactive” in each case. Also, the max response in assay [5] was 7.37% (inactive) and 0.52% (inactive).

In the case of `CS(=O)(=O)c1ccc([C@@H](O)[C@@H](CO)NC(=O)C(Cl)Cl)cc1`, the Potency result in [1], in [2], in [3], in assay [4], in [6] and in assay [7] was “inactive” in each case. In addition, the Potency entry in [8], in [9] and in [10] was “inactive” throughout. Moreover, in [5], the max response was 13.1% (inactive) and 7.93% (inactive).

Take `CC(C)n1c(/C=C/[C@@H](O)C[C@@H](O)CC(=O)O)c(-c2ccc(F)cc2)c2ccccc21`: the Potency entry in assay [1], in [2], in assay [3], in assay [4], in [6] and in assay [7] was “inactive” throughout. The Potency entry in assay [8] is “inactive”. Moreover, in assay [5], the max response was -22.2% (inactive) and 0.258% (inactive). Moreover, the Potency in [9] is 6.17 µM (active) and 10.7 µM (active); in assay [10] it was 4.36 µM (active) and 9.52 µM (active).

With `CCCCCCCCCCCCN`, the Potency entry was “inactive and 34.7 µM (active)” in assay [1]; “inactive and 49 µM (active)” in assay [2]; “inactive and 38.9 µM (active)” in [3]; “inactive and 21.9 µM (active)” in assay [4]; 43.6 µM (active) in assay [5]; “inactive and 19.5 µM (active)” in [7]. The Potency entry was “inactive and 24.5 µM (active)” in [8]; “inactive and 19.5 µM (active)” in assay [9]; “inactive and 21.9 µM (active)” in assay [10]. For the same compound, the max response in [5] was 3.89% (inactive) and -9.66% (inactive).

For the compound `COCC(C)O` (centres undefined), the Potency result in [1], in assay [2], in assay [3], in [4], in assay [6] and in assay [7] was “inactive” each time. Moreover, the Potency result in assay [8], in assay [9] and in assay [10] was “inactive” throughout. In assay [5], the max response is -1.03% (inactive) and -1.56% (inactive).

For `CCCCCCC(C)(C)S`, the Potency result in assay [1], in assay [2], in [3], in assay [4], in [6] and in [7] was “inactive” throughout. The Potency entry in assay [8] and in assay [9] was “inactive” in each case. Besides, in [5], the max response is 2.32% (inactive) and -0.908% (inactive).

For `CCOC(=O)[C@H](CCc1ccccc1)N[C@@H](C)C(=O)N1Cc2ccccc2C[C@H]1C(=O)O`, the Potency entry in assay [1], in assay [2], in [3], in assay [4], in assay [6] and in assay [7] was “inactive” each time. The Potency entry in [8], in assay [9] and in assay [10] was “inactive” throughout. Further, the max response in assay [5] is -0.607% (inactive) and -1.19% (inactive).
